Reference: PubChem BioAssay AID1159580 (chemical genetic matrix, 2015)
Screen size: about 5,500 compounds; about 2,000 (36%) were called active. Not shown: some 18% with an inconclusive outcome. No stated cut-off is given here; in the data, active means normalized growth mostly below about 0.91 (no sharp cut-off); inconclusive means no clear call, values can overlap the other calls; inactive means mostly above about 0.92. Some of the results follow.

Test: chemical genetic growth profiling, strain panel (AID 1159580);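 further: tested at 20 µM; growth read once vehicle control cultures reached saturation at 30 °C; 1 = growth at the plate median or of vehicle wells; lower values mean less growth of the strain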
Conditions: S. cerevisiae deletion strains, growth OD
[1] = locus YAR019C, strain CDC15, hits give low values
[2] = locus YBL105C, strain PKC1, hits give low values
[3] = locus YBR135W, strain CKS1, hits give low values
[4] = locus YBR136W, strain MEC1, hits give low values
[5] = locus YBR160W, strain CDC28, hits give low values
[6] = locus YDL017W, strain CDC7, hits give low values
[7] = locus YDL028C, strain MPS1, hits give low values
[8] = locus YDL101C, strain DUN1, hits give low values
[9] = locus YDL108W, strain KIN28, hits give low values
[10] = locus YDL132W, strain cdc53, hits give low values
[11] = locus YDL214C, strain PRR2, hits give low values
[12] = locus YDR052C, strain DBF4, hits give low values
[13] = locus YDR054C, strain cdc34, hits give low values
[14] = locus YDR226W, strain ADK1, hits give low values
[15] = locus YDR477W, strain SNF1, hits give low values
[16] = locus YER123W, strain YCK3, hits give low values
[17] = locus YER133W, strain GLC7, hits give low values
[18] = locus YFL009W, strain cdc4, hits give low values
[19] = locus YFL029C, strain CAK1, hits give low values
[20] = locus YFR003C, strain YPI1, hits give low values
[21] = locus YFR019W, strain FAB1, hits give low values
[22] = locus YFR028C, strain CDC14, hits give low values
[23] = locus YGR040W, strain KSS1, hits give low values
[24] = locus YGR052W, strain FMP48, hits give low values
[25] = locus YGR092W, strain DBF2, hits give low values
[26] = locus YHR030C, strain SLT2, hits give low values
[27] = locus YHR079C, strain IRE1, hits give low values
[28] = locus YHR082C, strain KSP1, hits give low values
[29] = locus YHR205W, strain SCH9, hits give low values
[30] = locus YIL147C, strain SLN1, hits give low values
[31] = locus YJL095W, strain BCK1, hits give low values
[32] = locus YJL128C, strain PBS2, hits give low values
[33] = locus YJL157C, strain FAR1, hits give low values
[34] = locus YJR016C, strain ILV3, hits give low values
[35] = locus YJR066W, strain TOR1 (second series), hits give low values
[36] = locus YJR066W, strain TOR1, hits give low values
[37] = locus YKL048C, strain ELM1, hits give low values
[38] = locus YKL067W, strain YNK1, hits give low values
[39] = locus YKL101W, strain HSL1, hits give low values
[40] = locus YKL193C, strain SDS22, hits give low values
[41] = locus YKL203C, strain TOR2, hits give low values
[42] = locus YLR113W, strain HOG1, hits give low values
[43] = locus YLR133W, strain CKI1, hits give low values
[44] = locus YLR403W, strain SFP1, hits give low values
[45] = locus YML070W, strain DAK1, hits give low values
[46] = locus YMR001C, strain CDC5, hits give low values
[47] = locus YMR205C, strain PFK2 (second series), hits give low values
[48] = locus YMR277W, strain FCP1, hits give low values
[49] = locus YNL006W, strain LST8, hits give low values
[50] = locus YNL020C, strain ARK1, hits give low values
[51] = locus YNL161W, strain CBK1, hits give low values
[52] = locus YNL183C, strain NPR1, hits give low values
[53] = locus YNL207W, strain RIO2, hits give low values
[54] = locus YNL222W, strain SSU72, hits give low values
[55] = locus YNL307C, strain MCK1 (second series), hits give low values
[56] = locus YOL078W, strain AVO1, hits give low values
[57] = locus YOL136C, strain PFK27, hits give low values
[58] = locus YOR061W, strain CKA2, hits give low values
[59] = locus YOR119C, strain RIO1, hits give low values
[60] = locus YOR231W, strain MKK1, hits give low values
[61] = locus YOR329C, strain SCD5, hits give low values
[62] = locus YPL031C, strain PHO85, hits give low values
[63] = locus YPL153C, strain RAD53, hits give low values
[64] = locus YPL204W, strain HRR25, hits give low values
[65] = locus YPL209C, strain IPL1, hits give low values
[66] = locus YPL256C, strain CLN2, hits give low values
[67] = locus YPR025C, strain CCL1, hits give low values
[68] = locus YPR106W, strain ISR1, hits give low values
[69] = locus YPR111W, strain DBF20, hits give low values
[70] = strain NNK1, hits give low values
[71] = strain TSCII, hits give low values

Measured: normalized growth

CCC1(c2ccccc2)OC(c2cc(Cl)cc(Cl)c2O)Nc2ccccc21 (stereo not drawn)
active: [15] 0.689 | [16] 0.513 | [21] 0.738 | [23] 0.689 | [25] 0.233 | [26] 0.449 | [27] 0.461 | [31] 0.464 | [33] 0.564 | [37] 0.717 | [38] 0.696 | [39] 0.678 | [42] 0.539 | [43] 0.623 | [44] 0.572 | [45] 0.561 | [47] 0.688 | [50] 0.552 | [55] 0.551 | [57] 0.452 | [58] 0.469 | [60] 0.476 | [63] 0.562 | [64] 0.604 | [66] 0.47
inactive: [1] 0.96 | [2] 0.964 | [3] 0.965 | [4] 0.968 | [5] 0.964 | [6] 0.965 | [7] 0.966 | [8] 0.986 | [9] 0.968 | [10] 0.963 | [11] 0.705 | [12] 0.976 | [13] 0.954 | [14] 0.97 | [17] 0.734 | [18] 0.962 | [19] 0.967 | [20] 0.958 | [22] 0.963 | [24] 0.651 | [28] 0.689 | [29] 0.639 | [30] 0.964 | [32] 0.93 | [34] 0.962 | [35] 0.633 | [36] 0.572 | [40] 0.971 | [41] 0.751 | [46] 0.971 | [48] 0.968 | [49] 0.969 | [51] 0.962 | [52] 0.646 | [53] 0.96 | [54] 0.956 | [56] 0.967 | [59] 0.753 | [61] 0.962 | [62] 0.685 | [65] 0.954 | [67] 0.96 | [68] 0.954 | [69] 0.957 | [70] 0.963 | [71] 0.966

COc1ccc(-n2nc(C(F)(F)F)cc2-c2ccc(Cl)cc2)cc1
inactive: locus YAL040C, strain CLN3, hits give low values 1.09 | locus YCL061C, strain MRC1 (second series), hits give low values 1.01 | locus YDR363W, strain ESC2, hits give low values 1.02 | locus YER002W, strain NOP16, hits give low values 1.03 | locus YGR078C, strain PAC10, hits give low values 1.01 | locus YMR263W, strain SAP30, hits give low values 1 | locus YMR307W, strain GAS1, hits give low values 1.01 | locus YNL175C, strain NOP13, hits give low values 1.02 | locus YNL197C, strain WHI3, hits give low values 1.02 | locus YNL224C, strain SQS1, hits give low values 0.998 | locus YNL322C, strain KRE1, hits give low values 1.02 | locus YOR083W, strain WHI5 (second series), hits give low values 1.02 | locus YPL055C, strain LGE1, hits give low values 1.02 | locus YPL241C, strain CIN2, hits give low values 1

COc1ccc(-c2cc(NS(=O)(=O)c3cccc(F)c3)n(-c3ccc(Cl)c(Cl)c3)n2)cc1
inactive: [1] 0.961 | [2] 0.971 | [3] 0.977 | [4] 0.965 | [5] 0.963 | [6] 0.97 | [7] 0.945 | [8] 0.979 | [9] 0.975 | [10] 0.977 | [11] 0.92 | [12] 0.984 | [13] 0.966 | [14] 0.961 | [15] 0.903 | [16] 0.908 | [17] 0.94 | [18] 0.947 | [19] 0.961 | [20] 0.98 | [21] 0.931 | [22] 0.965 | [23] 0.894 | [24] 0.954 | [25] 0.838 | [27] 0.888 | [28] 0.873 | [29] 0.856 | [30] 0.959 | [31] 0.888 | [32] 0.921 | [33] 0.939 | [34] 0.972 | [35] 0.922 | [36] 0.87 | [37] 0.929 | [38] 0.91 | [39] 0.87 | [40] 0.968 | [41] 0.995 | [43] 0.912 | [44] 0.924 | [45] 0.906 | [46] 0.956 | [47] 0.937 | [48] 0.947 | [49] 0.966 | [50] 0.89 | [51] 0.971 | [52] 0.956 | [53] 0.973 | [54] 0.958 | [55] 0.839 | [56] 0.976 | [57] 0.887 | [58] 0.87 | [59] 0.944 | [60] 0.873 | [61] 0.967 | [62] 0.913 | [63] 0.915 | [64] 0.905 | [65] 0.97 | [67] 0.966 | [68] 0.963 | [69] 0.942 | [70] 0.961 | [71] 0.962
active: [26] 0.635 | [42] 0.811 | [66] 0.828

O=S(=O)(Nc1cc(-c2cccs2)nn1-c1ccc(I)cc1)c1cccc(F)c1
inactive: [1] 0.957 | [2] 0.966 | [3] 0.966 | [4] 0.97 | [5] 0.956 | [6] 0.97 | [7] 0.948 | [8] 0.983 | [9] 0.958 | [10] 0.966 | [11] 0.926 | [12] 0.983 | [13] 0.986 | [14] 0.961 | [15] 0.926 | [16] 0.929 | [17] 0.951 | [18] 0.971 | [19] 0.953 | [20] 0.979 | [21] 0.974 | [22] 0.983 | [23] 0.931 | [24] 0.966 | [25] 0.876 | [27] 0.922 | [28] 0.968 | [29] 0.863 | [30] 0.967 | [31] 0.903 | [32] 0.91 | [33] 0.956 | [34] 0.969 | [35] 0.952 | [36] 0.906 | [37] 0.947 | [38] 0.912 | [39] 0.931 | [40] 0.971 | [41] 1.03 | [43] 0.935 | [44] 0.944 | [45] 0.936 | [46] 0.966 | [47] 0.945 | [48] 0.968 | [49] 0.964 | [50] 0.946 | [51] 0.974 | [52] 0.986 | [53] 0.968 | [54] 0.956 | [55] 0.911 | [56] 0.966 | [57] 0.925 | [58] 0.951 | [59] 0.961 | [60] 0.935 | [61] 0.968 | [62] 0.928 | [63] 0.943 | [64] 0.928 | [65] 0.975 | [66] 0.87 | [67] 0.966 | [68] 0.964 | [69] 1.01 | [70] 0.965 | [71] 0.965
active: [26] 0.715 | [42] 0.848

O=S(=O)(Nc1ccc(-n2nc(C(F)(F)F)cc2-c2cccs2)cc1)c1ccc(F)cc1
inactive: [1] 0.993 | [2] 0.979 | [3] 0.997 | [4] 0.991 | [5] 0.998 | [6] 0.99 | [7] 0.995 | [8] 0.993 | [9] 1 | [10] 0.989 | [11] 0.986 | [12] 0.98 | [13] 0.982 | [14] 0.996 | [15] 0.991 | [16] 0.979 | [17] 0.973 | [18] 0.991 | [19] 0.994 | [20] 0.99 | [21] 0.985 | [22] 0.997 | [23] 0.987 | [24] 1.04 | [25] 0.99 | [26] 1.01 | [27] 0.993 | [28] 1.06 | [29] 0.983 | [30] 0.99 | [31] 1.04 | [32] 0.951 | [33] 0.979 | [34] 0.999 | [35] 0.956 | [36] 1.04 | [37] 0.991 | [38] 0.991 | [39] 0.995 | [40] 0.986 | [41] 1.04 | [42] 0.938 | [43] 0.983 | [44] 0.972 | [45] 0.992 | [46] 0.989 | [47] 0.995 | [48] 0.992 | [49] 0.991 | [50] 0.987 | [51] 0.989 | [52] 1.02 | [53] 0.993 | [54] 0.99 | [55] 0.996 | [56] 0.994 | [57] 0.973 | [58] 0.998 | [59] 1.05 | [60] 0.974 | [61] 0.988 | [62] 0.986 | [63] 0.997 | [64] 0.966 | [65] 0.988 | [66] 0.94 | [67] 0.993 | [68] 0.978 | [69] 0.974 | [70] 0.975 | [71] 0.995
